Reference: PubChem BioAssay (NCI)
This is part of a sample that, as a whole, favours compounds with a hit. Of some 83,000 tested, about 20% had one in any assay.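 Single-dose data. Exposure time 48 hours. Values below 10 considered active.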 Calls of active or inactive are those of the source.

Key:
Test in all cases: NCI-60 one-dose screen, 48 h (100 = growth as untreated, 0 = no growth, -100 = all killed)
Settings in all cases: 10 µM unless noted
HCT-15 colon = tested on: HCT-15 colon
HT29 colon = tested on: HT29 colon
SNB-19 CNS = tested on: SNB-19 CNS
U251 CNS = tested on: U251 CNS
PC-3 prostate = tested on: PC-3 prostate
SK-MEL-5 melanoma = tested on: SK-MEL-5 melanoma
UACC-62 melanoma = tested on: UACC-62 melanoma
LOX IMVI melanoma = tested on: LOX IMVI melanoma
SK-MEL-28 melanoma = tested on: SK-MEL-28 melanoma

Measured: growth

Brc1cccc(-c2cc(-c3cnc4c(c3)OCCO4)n[nH]2)c1
inactive: HCT-15 colon 21.1% | HT29 colon 18.8% | SNB-19 CNS 59.8% | U251 CNS 43.3% | PC-3 prostate 79.1% | SK-MEL-5 melanoma 24.2% | UACC-62 melanoma 55.5% | LOX IMVI melanoma 37.1% | SK-MEL-28 melanoma 59%

CC(C)[C@H]1c2[nH]c3ccccc3c2C[C@H]2C(=O)N(CCCCCCC(=O)NO)CC(=O)N12
inactive: HCT-15 colon 97.5% | HT29 colon 77.4% | SNB-19 CNS 86.7% | U251 CNS 81% | PC-3 prostate 86% | SK-MEL-5 melanoma 75% | UACC-62 melanoma 56.2% | LOX IMVI melanoma 72.7% | SK-MEL-28 melanoma 71.7%

CCN(CC)CCOc1ccc(C(=C(c2ccccc2)C2CCCC2)c2ccc(OCCN(CC)CC)cc2)cc1
inactive: SNB-19 CNS 14.6% | U251 CNS 20.5% | PC-3 prostate 14.6% | SK-MEL-28 melanoma 29%
active: HCT-15 colon -70.2% | HT29 colon -5.44% | SK-MEL-5 melanoma -82.4% | UACC-62 melanoma -74.7% | LOX IMVI melanoma -56.6%

CSc1ccc(C(=NNS(=O)(=O)c2ccc(C)cc2)c2ccc(Cl)cc2)cc1
inactive: HCT-15 colon 101% | HT29 colon 99.8% | SNB-19 CNS 105% | U251 CNS 103% | PC-3 prostate 86.4% | SK-MEL-5 melanoma 99.3% | UACC-62 melanoma 90.1% | LOX IMVI melanoma 106% | SK-MEL-28 melanoma 102%

N#Cc1c(-c2cccs2)cc(-c2cnccn2)nc1SCC(=O)N/N=C/c1cccs1
inactive: HCT-15 colon 62.8% | HT29 colon 30.9% | SNB-19 CNS 47.7% | U251 CNS 19.5% | PC-3 prostate 53.6% | UACC-62 melanoma 55.6% | SK-MEL-28 melanoma 27.5%
active: LOX IMVI melanoma 7.29%

COc1ccccc1Cn1cc(C#N)c(N)c1C(=O)c1ccc(Br)cc1
inactive: HCT-15 colon 86.6% | HT29 colon 107% | SNB-19 CNS 84.9% | U251 CNS 102% | PC-3 prostate 96.8% | SK-MEL-5 melanoma 96.7% | UACC-62 melanoma 69.7% | LOX IMVI melanoma 94.6% | SK-MEL-28 melanoma 100%

CCCCN1C(=O)/C(=c2\sc3n(c2=O)C2C(NN=3)N(CC)C(=O)N2CC)c2cc(C)ccc21 (stereo not given)
inactive: HCT-15 colon 86.2% | HT29 colon 102% | SNB-19 CNS 93.3% | U251 CNS 98.3% | PC-3 prostate 95.8% | SK-MEL-5 melanoma 92.8% | UACC-62 melanoma 71.6% | LOX IMVI melanoma 78.8% | SK-MEL-28 melanoma 102%

CN1CCN(c2ccc(Nc3nc(NCCCNS(=O)(=O)c4ccc(F)cc4)c4sccc4n3)cc2)CC1
active: LOX IMVI melanoma -5.7% | SK-MEL-28 melanoma -42.9%
inactive: HCT-15 colon 25.5% | HT29 colon 11.4% | SNB-19 CNS 74.5% | U251 CNS 15.7% | PC-3 prostate 60.5% | SK-MEL-5 melanoma 20.5% | UACC-62 melanoma 21.1%

NNc1nnc2nc(Nc3ccccc3)nc(Nc3ccc(S(N)(=O)=O)cc3)n12
inactive: HCT-15 colon 100% | HT29 colon 108% | SNB-19 CNS 102% | U251 CNS 105% | PC-3 prostate 103% | SK-MEL-5 melanoma 101% | UACC-62 melanoma 95.8% | LOX IMVI melanoma 97.3% | SK-MEL-28 melanoma 106%

CCOC(=O)C1=C(C)NC(C)=C(C(=O)OC(C)C)C1c1cccc(C#N)c1 (stereo not given)
inactive: HCT-15 colon 99.1% | HT29 colon 108% | SNB-19 CNS 101% | U251 CNS 100% | PC-3 prostate 87.2% | SK-MEL-5 melanoma 99.6% | UACC-62 melanoma 93.3% | LOX IMVI melanoma 95.2% | SK-MEL-28 melanoma 105%

O=C(CSc1nnc(-c2ccc(Cl)cc2)n1-c1ccccc1)Nc1ccc(Cl)cc1
inactive: HCT-15 colon 81.5% | HT29 colon 62.6% | SNB-19 CNS 59.6% | U251 CNS 32.7% | PC-3 prostate 61.4% | SK-MEL-5 melanoma 82.2% | UACC-62 melanoma 76.1% | LOX IMVI melanoma 10.8% | SK-MEL-28 melanoma 71.2%

CC(=O)OC[C@@]12Oc3c(cccc3-c3ccc(O)c4c3O[C@]3(COC(C)=O)C(=C4O)C(=O)C[C@H](C)[C@@H]3OC(C)=O)C(O)=C1C(=O)C[C@H](C)[C@@H]2OC(C)=O
active: SK-MEL-5 melanoma -62.8% | UACC-62 melanoma -36.9% | LOX IMVI melanoma -66.1% | SK-MEL-28 melanoma 9.46%
inactive: HCT-15 colon 11.9% | HT29 colon 10.4% | SNB-19 CNS 17.7% | U251 CNS 16.6% | PC-3 prostate 11.6%

O=C(Nc1ccc(Cl)c(C(F)(F)F)c1)Nc1ccc2oc(=O)ccc2c1
active: LOX IMVI melanoma 1.96%
inactive: HCT-15 colon 16.6% | HT29 colon 65.4% | SNB-19 CNS 28.5% | U251 CNS 31.3% | PC-3 prostate 10.6% | SK-MEL-5 melanoma 41.4% | UACC-62 melanoma 27.9% | SK-MEL-28 melanoma 66.7%

Clc1ccc2[nH]cc(-c3nn4cc(-c5cccnc5)nc4s3)c2c1
inactive: HCT-15 colon 95.1% | HT29 colon 98.7% | SNB-19 CNS 100% | U251 CNS 93.8% | PC-3 prostate 88.6% | SK-MEL-5 melanoma 96.2% | UACC-62 melanoma 90.1% | LOX IMVI melanoma 123% | SK-MEL-28 melanoma 101%
